Data on 7 molecules can be found in PubChem BioAssay (NCI).

What all share (assay): NCI-60 one-dose screen, 48 h (100 = growth as untreated, 0 = no growth, -100 = all killed)
Settings in all cases: 10 µM unless noted

For assay [1], the system named is DU-145 prostate.
Assay [2] has as its system K-562 leukemia.
For assay [3], the system named is MALME-3M melanoma.
Assay [4] concerns MDA-MB-231 breast.
For assay [5], the system named is RXF 393 renal.
For assay [6], the system named is SF-268 CNS.
Assay [7] concerns SF-295 CNS.
Assay [8] concerns SF-539 CNS.
The subject of assay [9] is UACC-257 melanoma.
The test system of assay [10] is M14 melanoma.
Assay [11] has as its system HCT-15 colon.
Assay [12] deals with HT29 colon.
The test system of assay [13] is SNB-75 CNS.
The subject of assay [14] is SNB-19 CNS.
Assay [15] has as its system U251 CNS.
Assay [16] deals with PC-3 prostate.
The test system of assay [17] is SK-MEL-5 melanoma.
In assay [18] the test system is UACC-62 melanoma.
Assay [19] concerns LOX IMVI melanoma.
The subject of assay [20] is SK-MEL-28 melanoma.

Molecules are shown by their SMILES. About 83,000 compounds went through this panel and 20% of them were active in at least one assay; those are over-represented in the sample as a whole.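 Percent growth is the endpoint: 0 to 100 indicates growth inhibition (40 means 60% inhibition), 0 means no net growth, and negative values indicate cell death.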 Values without a mark were called inactive. Calls of active or inactive are those of the source. Rule for the calls: active = growth percent below 10; inactive = the rest.

On to `Ic1ccc2[nH]cc(SSc3c[nH]c4ccc(I)cc34)c2c1`, for which the growth in assay [1] was 72.5%; in assay [2] it was 9.29% (active); in assay [3] it was 73.2%; in [4], 7.64% (active); in [5], 46.4%; in [6], -18.1% (active). For the same molecule, the growth in [7] is -19.1% (active); in [8], 21.3%; in assay [9] it was 34.6%; in assay [10], 27.6%; in [11] it was 15.6%; in assay [12] it was 32%. For the same molecule, the growth in assay [13] was 46.6%; in assay [14], 13.3%; in assay [15], 18.3%; in assay [16], 7.98% (active); in [17], 86.6%; in assay [18] it was 45.4%. Also, the growth in assay [19] is 4.6% (active); in [20] it was 40.9%.
Regarding `O=C(NCCCCCCCNC(=O)OCc1ccc2c(Cl)cc(Cl)c(O)c2n1)OCc1ccc2c(Cl)cc(Cl)c(O)c2n1`, the growth in [1] is -87.3% (active); in [2], 2.04% (active); in assay [3], -87.4% (active); in [4], -72% (active); in assay [5] it was -90.1% (active); in [6] it was -58.8% (active). Also, the growth in assay [7] was 1.17% (active); in assay [8] it was -96.6% (active); in assay [9], -41.6% (active); in assay [10] it was -76.4% (active); in assay [11], -24.6% (active); in [12], -67% (active). The growth was -92.4% (active) in [13]; 0.446% (active) in assay [14]; -90.8% (active) in assay [15]; -54.5% (active) in [16]; -96.1% (active) in assay [17]; -79.3% (active) in [18]. Besides, the values for the growth in [19] and in assay [20] were -88.5% (active) and -83.1% (active), respectively.
With `Oc1ccc(N=Nc2nccs2)c(O)c1`, the growth in [1] is 64%; in assay [2], 44%; in assay [3], 92.9%; in assay [4], 54.9%; in [5] it was 90%; in assay [6], 51.5%. Further, the growth in [7] was 40.3%; in [8], 86.1%; in assay [9], 99.5%; in [10], 68%; in assay [11], 28.6%; in assay [12], 51.5%. The growth in [13] was 92.7%; in assay [14], 90.8%; in assay [15], 41.1%; in assay [16] it was 55.2%; in assay [17], 87.9%; in assay [18], 44.3%. Further, the growth in [19] is 40%; in assay [20], 118%.
Consider `O=S(=O)(NCc1ccccc1)c1ncnc2nc[nH]c12`, for which the growth is 111% in assay [1]; 97.1% in assay [2]; 117% in [3]; 107% in assay [4]; 114% in assay [5]; 110% in assay [6]. Also, the growth is 104% in assay [7]; 98.1% in assay [8]; 92.7% in assay [9]; 108% in [10]; 108% in assay [11]; 106% in [12]. For the same molecule, the growth is 91.4% in [13]; 108% in assay [14]; 86% in assay [15]; 105% in assay [16]; 99.7% in [17]; 96.4% in [18]. The growth is 99.1% in assay [19] and 107% in [20].
On to `COc1ncnc2c(-c3ccccc3)cn(COCc3ccccc3)c12`, for which the growth in assay [1] is 86.6%; in assay [2], 29.5%; in assay [3], 51.9%; in assay [4] it was 56.9%; in [5], 70.3%; in assay [6] it was 74.4%. The growth in assay [7] was 52.6%; in assay [8], 84.1%; in [9] it was 40%; in [10] it was 44.1%; in assay [11], 42.6%; in assay [12] it was 47.8%. For the same molecule, the growth in assay [13] was 99.8%; in assay [14], 78%; in assay [15] it was 60.1%; in assay [16], 25.2%; in assay [17], 5.61% (active); in assay [18], 40.4%. The growth in assay [19] is 56%; in [20], 77.9%.
Turning to `Cc1ccc(S(=O)(=O)Oc2ccc(Br)cc2Br)cc1`, the growth in [1] was 78.1%; in [2], 18.5%; in assay [3] it was 92%; in assay [4], 85%; in assay [5], 87.9%; in assay [6], 76.5%. Further, the growth was 69.3% in assay [7]; 81.6% in [8]; 81.4% in assay [9]; 78.8% in [10]; 48.5% in assay [11]; 34.5% in [12]. In addition, the growth in assay [13] is 64.8%; in [14], 75.7%; in assay [15], 48.5%; in [16], 79.4%; in [17], 77.9%; in [18] it was 63.8%. For the same molecule, the growth was 52.3% in assay [19] and 92.8% in assay [20].
For `Cn1cc(-c2nnc(-c3cn(C)c4ncc(Br)cc34)o2)c2ccccc21`, the growth in [1] was 103%; in assay [2], 49.1%; in [3], 75.2%; in assay [4] it was 75.3%; in assay [5], 70.8%; in assay [6], 89.1%. The growth is 89.3% in [7]; 92.1% in [8]; 98.5% in assay [9]; 96.4% in assay [10]; 53.3% in assay [11]; 87.7% in [12]. Further, the growth in [13] was 65.8%; in [14], 87.6%; in assay [15], 94.3%; in [16] it was 77.2%; in [17], 80.1%; in assay [18], 70.8%. Further, the results for the growth in assay [19] and in assay [20] were 92.3% and 91.7%, respectively.
